# High-throughput results deposited in PubChem BioAssay by National Center for Advancing Translational Sciences (NCATS).
# This is one part of a sample in which hits are shown more often than they occur.
# KDM5B inhibitor = Primary screen for KDM5B Histone Demethylases FDH-coupled qHTS; Lysine-specific demethylase 5B (Homo sapiens), Q9UGL1; KDM5B demethylase, FDH-coupled NADH fluorescence (FDH is formaldehyde dehydrogenase); Potency, µM (doses to about 57.7 µM), hits mostly inhibitors; actives 2.6% (n = 220,000); active means well fitted inhibition curve with a large enough effect; further: 0% is about no effect; nearly all actives have a fitted effect of over 70% in size
#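 KDM5BΔAP (200 nM final) in 50 mM HEPES pH 7.5, 0.01% Tween-20 was preincubated 10 min at RT with compound over a concentration range. Substrate mix (H3K4me3 12.5 µM, α-KG 25 µM, Fe²⁺, ascorbate, NAD⁺, FDH) was added, and NADH fluorescence change over 30 min gave dose-response curves.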
# The depositor's hits bear a star; i = inactive. Potency means the concentration at half of the fitted maximal effect.
SMILES,KDM5B inhibitor
COc1cc2c(cc1OCC1CC1)NC(=O)C21CCN(c2ccnc(C)n2)CC1,i
CN1CCN(C(=O)CCc2ccncc2)CC12CCNCC2,i
O=C1CO[C@H]2CN(Cc3ccccn3)C[C@H]2N1c1ccccc1,i
Cn1c(O)c(C=NC2CCN(Cc3ccccc3)CC2)c(=O)[nH]c1=O,i
O=c1ccc(-c2ccc(Cl)cc2)c2n1C[C@H]1C[C@@H]2CN(S(=O)(=O)c2ccccc2)C1,i
Cn1nc2n(c1=O)CCC(NC(=O)c1nn(C)c3ccccc13)CC2 (stereo not given),18µM*
Cc1cc(S(=O)(=O)N2[C@H]3CC[C@@H]2c2cnc(-c4ccccc4)nc2C3)ccc1F,i
O=C1CO[C@H]2CN(CC3CC3)C[C@H]2N1Cc1ccccn1,i
Cc1cc(CN2CC3ON=C(C(=O)O)C3C2)cc(C)n1 (stereo not given),i
CCCS(=O)(=O)Nc1ccc(=O)n2c1[C@@H]1C[C@@H](CN(C(=O)COc3ccccc3)C1)C2,32µM*
CN(C)CCCN1CCC(=O)C2CCCCC21 (stereo not given),i
COc1cc2c(cc1Oc1ccccc1)NC(=O)C21CCN(C(=O)c2ccccc2)CC1,i
COc1ccc(-c2ccc3n(c2=O)C[C@H]2C[C@@H]3CN(S(C)(=O)=O)C2)cc1,40µM*
COc1cc2c(cc1OCC1CC1)NC(=O)C21CCN(c2nccs2)CC1,i
COc1ccc(C(=O)NC[C@H]2C[C@@H]3CCN2C[C@@H]3c2cc(-c3ccccc3Br)nc(C)n2)cc1,i
CN1CCN(C(=O)Cc2c[nH]c3ncc(-c4cccc(O)c4)cc23)CC1,i
COc1ccccc1CNCCc1c[nH]c2ccccc12,i
COc1cccn(CC(=O)N2CCN(C)C3(CCNCC3)C2)c1=O,13µM*
CC(Cl)C(=O)NC(C)(C)C (stereo not given),i
COc1ccc(CNCCc2cccc(Cl)c2)cc1,i
Cc1nc(-c2ccc(C(F)(F)F)cc2)cc([C@H]2CN3CC[C@H]2C[C@@H]3CNS(C)(=O)=O)n1,i
CC(=O)c1cccc(NC(=O)NC[C@H]2C[C@@H]3CCN2C[C@@H]3c2cc(-c3ccc(F)cc3)nc(C)n2)c1,i
CCCS(=O)(=O)Nc1ccc(=O)n2c1[C@@H]1C[C@@H](CN(C(=O)c3ccc(OC)cc3)C1)C2,i
Cc1ncsc1CN1CC(CO)C2(CCNCC2)C1 (stereo not given),i
O=C(O)CCC(=O)N1C[C@@H]2C[C@H](C1)c1ccc(-c3ccc(Cl)cc3)c(=O)n1C2,35µM*
N#CCCNCc1cccnc1,i
Cc1ccc(-n2nc(C)c3c2NC(=O)CSC3c2ccsc2)cc1 (stereo not given),i
CC(Cc1ccco1)NCc1cc2ccccc2o1 (stereo not given),i
CCN1CCCCC12Cc1ccccc1CN(C(=O)Cc1ccc(O)cc1)C2 (stereo not given),i
